# Measured values as given in ChEMBL document CHEMBL4513216, “Probing the Open Global Health Chemical Diversity Library for Multistage-Active Starting Points for Next-Generation Antimalarials” (ACS Infect Dis, 2020).
# Hit rate of the full screen: of about 68,000 compounds, about 2,700 (4%) showed an effect of 50% or more. The entries come from a sample that favours strong results as a whole.
# Tested on: Plasmodium berghei
# Experiment: Screen against P. berghei liver stage (PbLuc), transformed with Luciferase, at 2uM
# Type: functional, HepG2
# Details: tested at 2 uM
row,SMILES,INHIBITION
1,CCNC(=O)[C@@H]1C[C@@H](NC(=O)c2cccn2C)CN1CCCSC,29.89%
2,CS(=O)(=O)NCC1CCCN(C(=O)Nc2ccccc2Cl)C1 (centres undefined),-7.21%
3,CNC(=O)C(C)NC(=O)c1cc(COc2ccc(OC)cc2Cl)[nH]n1 (centres undefined),55.36%
4,O=C(CCCn1cncn1)N1CCC2(CCCNC2=O)C1 (centres undefined),43.1%
5,CN1CCN(Cc2cnc(S(=O)(=O)CC3CC3)n2CC2CCCO2)CC1 (centres undefined),1.8%
6,CN(CCc1ccccc1)Cc1cc(C(=O)N2CCCC2(C)C)no1,61.89%
7,OCCC[C@@H]1CN(c2ncc(Cl)cc2Cl)CC[C@@H]1N1CCOCC1,-69.21%
8,CC1CN(Cc2cnn(C)c2)CCN1c1ccc2nncn2n1 (centres undefined),62.13%
9,Cn1cc(CN2CCCC(CCc3ccc(F)c(F)c3)C2)cn1 (centres undefined),64.2%
10,Cn1ccnc1C(=O)N1CCC2(CCN2c2ncccn2)C1 (centres undefined),6.07%
11,COCCNC(=O)NCCCOC1CCCc2ccccc21 (centres undefined),58.9%
12,CSCC(=O)N1CCCC(CCC(=O)N(C)CCc2ccccn2)C1 (centres undefined),28.62%
13,COC1COC2(CCN(Cc3ccco3)CC2)C1 (centres undefined),24.91%
14,COCCN1CCC(NCc2c(F)cccc2F)C1 (centres undefined),28.54%
15,Cc1cc(C(=O)N(CC(C)C)CC(O)c2ccc(F)cc2)[nH]n1 (centres undefined),51.96%
16,c1coc(-c2nc3c(c(N4CCCN5CCC[C@H]5C4)n2)CCNCC3)c1,-53.14%
17,CSc1ccc2c(C)cc(N[C@@H](C)CO)nc2c1,71.67%
18,NCCCn1nc(C(F)(F)F)c2c1CCC2,58.18%
19,Cn1cc(CN2CCCC(CCc3c(F)cccc3F)C2)cn1 (centres undefined),43.27%
20,COc1ccccc1[C@@H]1CN(Cc2cnn(C)c2C)C[C@H]1C(=O)O,0.12%
21,CCN1C[C@@H]2CN(C(=O)c3cccn3C)C[C@@H]2C1=O,17.05%
22,CCN(Cc1cccc2c1OCO2)C(=O)NCCOC,25.61%
23,CCCc1nn(C2CCCN(C(C)C)C2=O)c(=O)o1 (centres undefined),58.69%

row,SMILES,INHIBITION
1,O=S(=O)(NCc1ccccc1)Nc1ccc(-n2cncn2)cc1,4.12%
2,CC1CN(C(=O)Nc2cc(C(F)(F)F)c[nH]c2=O)CC(C)(C)O1 (centres undefined),51.31%
3,Cc1ccc(C(=O)N(Cc2ccc(F)cc2F)C2CC2)c(=O)[nH]1,20.76%
4,O=C(Nc1cccc(OC(F)F)c1)C1CN(S(=O)(=O)C2CC2)C1,21%
5,Cc1ncc(CNCC(=O)NCC(F)(F)F)n1-c1ccccc1,48.21%
6,CC(NC(=O)C1CCN(S(N)(=O)=O)CC1)c1cccc(OC(F)F)c1 (centres undefined),1.42%
7,CN(Cc1n[nH]c2c1CCCC2)c1nc(C2CC2)nc2c1CCNCC2,14.55%
8,CCc1cccc(OC2CN(C(=O)[C@@H](N)[C@@H](C)O)C2)c1,18.28%
9,CC(CO)NC(=O)Nc1ccc(CC#N)cc1 (centres undefined),20.32%
10,COc1ccc(-c2noc(CN3CCN(c4cnccn4)CC3)n2)cc1,32.88%
11,O=C([C@@H]1COC[C@H]2CN(c3ccncn3)C[C@H]21)N1CCCCO1,40.64%
12,Cc1ccc(C(=O)N2C[C@@H]3CCCO[C@@H]3[C@H](N3CCOCC3)C2)cn1,-35.23%
13,COc1ccc(OCc2cc(C(=O)N3CCSCC3)n[nH]2)c(Cl)c1,8.48%
14,CC(C)c1nnc2ccc(N3CCC(C(=O)O)CC3)nn12,16.54%
15,CCS(=O)(=O)c1ccccc1C(=O)NCc1ccnc(N(C)C)c1,56.67%
16,NCc1cn(CC2CCCN(C(=O)CC3=CCCCC3)C2)nn1 (centres undefined),16.72%
17,COc1cnc(N2CCCC(c3ncc[nH]3)C2)nc1 (centres undefined),6.39%
18,c1ccc([C@@H]2CN(Cc3ccncc3)C[C@H]2c2cc[nH]n2)cc1,48.22%
19,COCc1cnc2n1CCN(C(=O)c1cc3ccccc3o1)C2C (centres undefined),-29.49%
20,Cc1ccc(NC(=O)N(C)C)c(C(=O)OCC(=O)NC2CCCC2)c1,49.71%
21,COc1ccc(CN2CCC=C(C(C)NC(C)=O)C2)cc1 (centres undefined),60.13%
22,Cc1cccc(N(C)Cc2cc(=O)n3oc(C)cc3n2)c1,4.91%
23,CN(Cc1cc(C(C)(C)C)n[nH]1)Cc1c[nH]nc1-c1ccc(F)cc1,50.31%

row,SMILES,INHIBITION
1,c1cnc(NCc2cncc3c2CCN(CC2CC2)C3)nc1,30.99%
2,CCCn1cc(CNCC(c2ccc(C)s2)N2CCOCC2)cn1 (centres undefined),10.46%
3,CCCC(=O)NCc1cc(Br)c(OC)c(OC)c1,0.63%
4,Cc1nc(-c2ccccc2)cc2nn(CC(N)=O)c(=O)n12,20.88%
5,Cn1cnc(S(=O)(=O)Nc2cc(C(N)=O)ccc2Cl)c1,-53.5%
6,COC(=O)c1ccc(CNC(=O)Nc2ccc(=O)n(C)c2)cc1,-18.09%
7,CCC1=NC(SCC(=O)c2ccc(Cl)cc2)c2cc(CC)sc2N1 (centres undefined),-77.67%
8,NC(=O)C1(CNCc2csc(-c3cccs3)n2)CCOCC1,36.28%
9,Cc1ccccc1-c1cc(NC(=O)NC2CCC(O)CC2)n(CCO)n1 (centres undefined),14.82%
10,CCNC(=O)[C@@H]1C[C@@H](NC(=O)c2ccsc2)CN1CCCSC,68.61%
11,COc1cc(N2C[C@@H]3COC[C@]3(COCc3cccc(C)n3)C2)ncn1,0.14%
12,O=C(c1nc(Cc2c[nH]c3ccccc23)no1)N1CCCCC1,-7.02%
13,O=C(NCc1cncc2c1CCN(CC1CCOC1)C2)c1ccco1 (centres undefined),7.33%
14,CCc1noc(-c2ccc(SCC(=O)O)nc2)n1,47.9%
15,Cc1nn(C)c(C)c1CCC(=O)NCC1(C(N)=O)CCOCC1,25.73%
16,Cc1cnn(CC2CN(Cc3nnc(C(C)C)o3)CCO2)c1 (centres undefined),-11.91%
17,CCC(C)NC(=O)NCc1cc2n(n1)CCCN(C1CCCCC1)C2 (centres undefined),-15.12%
18,CC(C)OCCN1CCN(C(=O)c2cccc(CC#N)c2)CC1,5.72%
19,CCn1cc(CN2CCCN(C(=O)C3(C)CCOCC3)CC2)cn1,-1.55%
20,O=C(NCC1CCCOC1)c1ccc(-c2ccccc2)[nH]c1=O (centres undefined),4.96%
21,O=C(Cc1c[nH]c2ccccc12)N1CCC(Nc2ccccc2)CC1,-0.6%
22,CC(NC(=O)Cn1cccn1)c1ccc2c(c1)OCCCO2 (centres undefined),51.21%
23,CC1c2ncc(COc3cccnc3)n2CCN1C(=O)C1=CCCCC1 (centres undefined),52.36%
